# Compound activity as filed in PubChem BioAssay.
# Most compounds without a hit are left out; they make up all but 3.9% or so of the library.
# KKLEB cytotox – cytotoxicity in KKLEB CF airway cells, primary screen, cytotoxicity control for CF NF-kB inhibitor project, cell-based, uHTS, fluorescence assay plates | AID 602141, 2011 | KKLEB CF airway cells viability, ATPlite luminescence, overnight; stronger effect = lower value; cells stimulated with P. aeruginosa culture filtrate | activity change (cytotoxicity), % at 5 µM | 0.36% of 360,000 active;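 active = corrected activity change at or below -50% at 5 µM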
# TROY NFkB inh – inhibitors of TROY-driven NF-kB signaling, primary screen, Q293 LMP1-TROYcd cells, NF-kB luciferase, uHTS. Q293 LMP1-TROYcd NF-kB luciferase reporter, 4 h. inhibition, % at 10 µM. 0.98% of 360,000 active;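 active = compounds whose plate-normalised and pattern-corrected inhibition of the luciferase reporter signal at the single screening dose is 50% or more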
# HIF-2a inh – HIF-2a reporter inhibitors, primary screen, luminescence, 786-0 RCC cells. 786-0 RCC cells HIF-2a reporter, luciferase luminescence, overnight. inhibition, % at 18.8 µM. 0.72% of 360,000 active;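 active = inhibition of the luminescence signal of 40% or more relative to plate controls, in a single-dose primary screen at 18.75 µM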
# Peg3 prom inh – Peg3 promoter-driven luciferase inhibitors, primary screen, cell-based, HeLa, luciferase luminescence | HeLa PEG-Prom luciferase reporter, overnight | inhibition, % at 20 µM | 1.7% of 360,000 active;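 active = inhibition of at least 50% at 20 µM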
# TWEAK-Fn14 inh – inhibitors of TWEAK-Fn14 signaling, primary screen, luciferase reporter cells, uHTS; 2% of 360,000 active; TWEAK-stimulated Fn14 reporter cells, luciferase luminescence, 8 h; inhibition, % at 10 µM; in the data active = inhibition above about 50%
# CF NFkB block – inhibitors of PAF-induced NF-kB signaling, primary screen, cell-based, GFP fluorescence, uHTS; KKLEB NF-kB-GFP reporter, GFP fluorescence overnight; inhibition, % at 5 µM; 0.86% of 360,000 active; AID 588850, 2011;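 active = at least 50% inhibition at 5 µM, scaled per plate between neutral and stimulator controls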;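 note: PAF is a Pseudomonas aeruginosa culture filtrate used as stimulus; plate controls were PAF-stimulated DMSO wells for no effect and unstimulated DMSO wells for full effect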
# * hit, by the source's call; x = no result given.
SMILES,KKLEB cytotox,TROY NFkB inh,HIF-2a inh,Peg3 prom inh,TWEAK-Fn14 inh,CF NFkB block
CC1CNCCN1S(=O)(=O)c1cccc2cnccc12 (configuration not stated),-9,16,22,-11,23,38
Cc1cccc(Cn2nnc3c2C(=O)c2ccccc2C3=O)c1,-5,18,-26,40,11,62*
Cc1ccc(C(=O)CSc2cnc3ccccc3n2)cc1C,0,76*,-8,-143,89*,34
Cc1ccc(N2C(=O)c3cccc4c([N+](=O)[O-])ccc(c34)C2=O)c2cccnc12,-2,16,20,63*,36,20
COc1ccc(-c2nc(NC(=O)c3[nH]c(C)c(C(C)=O)c3C)sc2C)cc1,-7,-7,-16,0,-9,-25
CCN1C(=O)C(C(=O)Nc2ccc(OC)cc2)C2CC1(C)Oc1ccccc12 (configuration not stated),8,x,-63,-88,78*,-9
CCOCCn1c(CN2CCOCC2)nc2c1c(=O)[nH]c(=O)n2C,14,-12,3,4,10,2
O=C(C1CC(=O)N(c2ccc3c(c2)OCCO3)C1)N1CCN(S(=O)(=O)c2ccc(F)cc2)CC1 (configuration not stated),11,0,9,19,3,22
C#CCOCCOCCOCCNc1nc(N2CCN(C(=O)CCCCCCCCCCNC(=O)[C@H]([C@@H](C)CC)n3cc(CCCCN=C(N)N)nn3)CC2)nc(N2CCN(C(=O)CCCCCCCCCCNC(=O)[C@H](CO)n3cc(CCCCCN)nn3)CC2)n1,10,21,0,28,0,8
N/C(Cc1ccccc1)=N\OC(=O)c1cccc2ccccc12,-1,-57,-42,78*,-24,1
Cc1ccccc1NC(=O)CSc1nnc(-c2ccccc2)n1-c1ccccc1,1,56*,16,9,-10,-5
COc1ccc(-c2cnc(N)nc2-c2ccc(OCc3ccccc3)cc2O)cc1,-7,8,10,0,5,27
COc1ccccc1C1=NOC(Cn2c(NCCOCCO)nc3c2c(=O)n(C)c(=O)n3C)C1 (configuration not stated),-7,-1,13,4,4,5
CCN(c1ccccc1)S(=O)(=O)c1cccc(C(=O)OCC(=O)c2c(N)n(C)c(=O)n(C)c2=O)c1,-3,11,8,32,1,22
O=C(O)c1ccccc1C(=O)Nc1ccc(Oc2cccc3ccccc23)cc1,20,71*,78*,20,88*,7
Cc1ccc2cc(CN(CCc3ccccc3)C(=S)NCCCN(C)C)c(=O)[nH]c2c1,8,25,10,23,-6,6
CCOC(=O)c1cc(OC(=O)Cc2ccc(OC)c(S(=O)(=O)N3CCOCC3)c2)cc(C(=O)OCC)c1,-7,52*,-21,-8,28,22
O=C(N/N=C/c1ccc([N+](=O)[O-])cc1)c1cc(-c2ccc3c(c2)OCO3)n[nH]1,6,8,11,11,-15,-23
Cc1ccc(O)c(N=Nc2ccccc2)n1,-1,26,-187,-164,57*,1
CCc1c(C(=O)N/N=C/c2ccc(OCc3ccc(F)cc3)c(OC)c2)nnn1-c1nonc1N,0,14,-10,-115,55*,-15
O=C(CCCn1c(=S)[nH]c2cc3c(cc2c1=O)OCO3)N1CCN(c2ccccc2)CC1,4,8,17,15,13,10
CC(C)c1cc(C(=O)O)c2ccccc2n1,-6,-6,12,2,1,10
CN(C)CCNC=C(C(=O)Nc1ccc(Cl)cc1Cl)C(=O)Nc1ccc(Cl)cc1Cl,-15,54*,4,91*,16,32
CCc1ccc(OCC(=O)NC(NC(=S)Nc2ccccc2)C(Cl)(Cl)Cl)cc1 (configuration not stated),-12,53*,23,46,74*,2
Cc1nc2c(-c3ccccc3)c(C)[nH]n2c(=O)c1Cc1ccccc1,3,24,9,29,25,-9
SMILES,KKLEB cytotox,TROY NFkB inh,HIF-2a inh,Peg3 prom inh,TWEAK-Fn14 inh,CF NFkB block
COc1ccc(N2CCN(S(=O)(=O)c3c(C)noc3/C=C/N(C)C)CC2)cc1,-8,-8,-1,3,-1,5
CC(=O)Nc1ccc(C(=O)OCc2ccc(Cl)c(Cl)c2)cc1,1,86*,-93,-5,94*,-14
CS(=O)(=O)N1CCN(c2ccccc2NC(=S)NC(=O)c2ccco2)CC1,-3,11,11,21,-3,-18
Cc1ccc(NC2=Nc3ccccc3N3C2=Nc2c(c(C)nn2-c2ccccc2)C3c2ccc(O)c(O)c2)cc1 (configuration not stated),16,24,15,88*,40,-36
C[C@@H]1CN([C@H](C)CO)S(=O)(=O)c2ccc(C#Cc3ccccc3F)cc2O[C@@H]1CN(C)C(=O)Cc1ccccc1,-10,30,28,31,50*,26
COc1ccccc1CNC(=O)CNCCc1ccc(OC)c(OC)c1,4,5,14,4,-13,-2
CN(C)S(=O)(=O)N1CCN(c2ccc([N+](=O)[O-])c(N3CCOCC3)c2)CC1,-13,14,11,10,3,2
COc1ccc(C(CNC(=O)c2ccc(C)o2)N2CCOCC2)cc1 (configuration not stated),-1,-17,-8,-5,0,0
O=C(CSc1nc2ccc(Cl)cc2[nH]1)NC1CCCc2ccccc21 (configuration not stated),1,52*,25,34,63*,2
CCCC(=O)OCCNc1cc(SCCC(=O)OC)c2nonc2c1[N+](=O)[O-],-2,28,23,25,34,22
O=C(O)c1ccc(N/N=C/c2c(F)cccc2Cl)cc1,-9,35,22,35,95*,14
O=C(NC12CC3CC(CC(C3)C1)C2)c1ccc(-c2ccc(Cl)cc2)o1,-13,54*,-247,-326,36,-3
COc1ccccc1N/N=C/c1ccc2c(c1)OCO2,10,-4,-59,-112,60*,3
COc1cc(-c2cc(NC(C)=O)c3ncc(-c4cc(OC)c(OC)c(OC)c4)n3c2)cc(OC)c1OC,-5,6,-84,52*,50*,-64
CCOc1ccc(-c2[nH]ncc2-c2ccc(Cl)cc2)c(O)c1,-9,-4,5,55*,-1,10
CCCCSc1nc(SCC(=O)NCc2ccco2)c2c3c(sc2n1)COC(C)(CC)C3 (configuration not stated),-13,7,13,77*,-20,-16
CC1(C)Oc2ccc3ccc(=O)oc3c2C[C@H]1O[C@@H]1O[C@H](CO)[C@@H](O)[C@H](O)[C@H]1O,-3,-4,6,9,10,-11
